Reference: PubChem BioAssay AID602250 (The Scripps Research Institute Molecular Screening Center, 2012)
About 2,200 (0.61%) of roughly 360,000 compounds were called active. Only a selection was taken, and actives are over-represented in it overall. A number with no mark means an inactive call.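 How the source made its calls: active means inhibition above a per-plate cutoff, the plate's mean sample inhibition plus 3 SD (cut at about 24% in these data); inactive means the rest.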

Assay: nonselective inhibitors of ATP calcium response in CHO-K1, primary screen, counter-screen for M1 antagonist project, cell-based, Fluo-8 calcium fluorescence, full deck, 1536-well (AID 602250);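 further: 0% = DMSO plus EC80 ATP and 100% = DMSO alone without ATP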
Settings: CHO-K1 parental, ATP-induced calcium, Fluo-8 fluorescence; at 3 µM; hits give high values

For CCC(=O)OC(Cc1ccccc1)(c1ccccc1)C(C)CN(C)C (stereo not given), the inhibition was 25.3% (active).

Going from CN(C)CC1Oc2ccccc2OC1(O)c1ccccc1 (stereo not given) to CN(C)S(=O)(=O)c1cc(C(=O)N2CCC(C(=O)O)(c3ccccc3)CC2)ccc1Cl, the inhibition falls from -2.02% to -5.53%.

First: CN1CCN(Cc2ccc(OC(F)(F)F)cc2)CC1
Second: OC1/C(=C/c2ccc(C(F)(F)F)cc2)N2CCC1CC2 (stereo not given)
The inhibition of the first is higher: -3.91% for the first, -10.6% for the second.
